Measured values from the supplement of paper PMC10849652.
The full data set covers some 8,800 targets. This sample favours those with a hit. About 0.5% of all pairs of compound and target were hits.

Assays:
Test in all cases: log2 fold change, soluble protein after heating vs DMSO (PISA); higher = thermal stabilisation; K562 lysate, 10 uM; active = over 0.2 and 3.5 SD of the protein, either way, in both replicates (recomputed)
vemurafenib = compound: CCCS(=O)(=O)Nc1ccc(F)c(C(=O)c2c[nH]c3ncc(-c4ccc(Cl)cc4)cc23)c1F [vemurafenib]
Outline: (§1)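 Values give the log-two fold change in thermal stability against solvent controls, from duplicates. Crude K562 extract at 1 mg/mL protein, made by dounce homogenisation in PBS pH 7.4 with 1 mM MgCl2, was treated with 10 μM compound for 30 min. After 3 min heating across 48°C-58°C, aliquots were pooled, adjusted to 0.5% NP-40 at 4°C and centrifuged at 21,000xg for 90 min. The supernatant was measured by TMTpro 16plex LC-MS/MS with channel sums equalised.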

[1] = compound: CCCS(=O)(=O)Nc1ccc(F)c(C(=O)c2c[nH]c3ncc(Cl)cc23)c1F
Outline: as §1

barasertib = compound: CCN(CCCOc1ccc2c(Nc3cc(CC(=O)Nc4cccc(F)c4)[nH]n3)ncnc2c1)CCOP(=O)(O)O [barasertib]
Outline: as §1

[2] = compound: CC[C@@H]1C(=O)N(C)c2cnc(Nc3ccc(C(=O)NC4CCN(C)CC4)cc3OC)nc2N1C1CCCC1
Outline: as §1

volasertib = compound: CC[C@@H]1C(=O)N(C)c2cnc(Nc3ccc(C(=O)N[C@H]4CC[C@H](N5CCN(CC6CC6)CC5)CC4)cc3OC)nc2N1C(C)C [volasertib]
Outline: as §1

[3] = compound: CCn1c(C(=O)N(C2CC2)C2CC2)cc2c3c(ncn3C)c(Nc3cc(C)n(C)n3)nc21
Outline: as §1

[4] = compound: CCn1cc(-c2ccnc3[nH]c(-c4cccc(CN(C)C)c4)cc23)c(-c2ccc(NC(=O)N(C)C)cc2)n1
Outline: as §1

[5] = compound: CN1CCC(CNc2ccc3ncc(-c4cccc(OC(F)(F)F)c4)n3n2)CC1
Outline: as §1

saracatinib = compound: CN1CCN(CCOc2cc(OC3CCOCC3)c3c(Nc4c(Cl)ccc5c4OCO5)ncnc3c2)CC1 [saracatinib]
Outline: as §1

sotrastaurin = compound: CN1CCN(c2nc(C3=C(c4c[nH]c5ccccc45)C(=O)NC3=O)c3ccccc3n2)CC1 [sotrastaurin]
Outline: as §1

alvocidib = compound: CN1CC[C@H](c2c(O)cc(O)c3c(=O)cc(-c4ccccc4Cl)oc23)[C@H](O)C1 [alvocidib]
Outline: as §1

Tubastatin A = compound: CN1CCc2c(c3ccccc3n2Cc2ccc(C(=O)NO)cc2)C1 [Tubastatin A]
Outline: as §1

[6] = compound: CNC(=O)C1=CC=CC=C1NC2=NC(=NC=C2Cl)NC3=C(C=C(C=C3)N4CCOCC4)OC
Outline: as §1

defactinib = compound: CNC(=O)c1ccc(Nc2ncc(C(F)(F)F)c(NCc3nccnc3N(C)S(C)(=O)=O)n2)cc1 [defactinib]
Outline: as §1

[7] = compound: CNc1nc(-c2ccc3c(N)n[nH]c3c2)cc(N2C[C@@H](C(=O)NC3CCCCC3)CC[C@H]2C)n1
Outline: as §1

encorafenib = compound: COC(=O)N[C@@H](C)CNc1nccc(-c2cn(C(C)C)nc2-c2cc(Cl)cc(NS(C)(=O)=O)c2F)n1 [encorafenib]
Outline: as §1

[8] = compound: COC(=O)[C@H](CCSC)NC(=O)C1=C(C=C(C=C1)NC[C@H](CS)N)C2=CC=CC=C2
Outline: as §1

alisertib = compound: COc1cc(Nc2ncc3c(n2)-c2ccc(Cl)cc2C(c2c(F)cccc2OC)=NC3)ccc1C(=O)O [alisertib]
Outline: as §1

[9] = compound: COc1cc2nc(-c3cc(F)ccc3O)nc(N[C@@H]3CNC[C@H]3C(C)(C)O)c2cc1OC
Outline: as §1

gefitinib = compound: COc1cc2ncnc(Nc3ccc(F)c(Cl)c3)c2cc1OCCCN1CCOCC1 [gefitinib]
Outline: as §1

Measured: log2 fold change

ILRUN (UniProt Q9H6K1)
UniProt Q9H6K1, sequence (Q9H6K1 whole entry, looked up): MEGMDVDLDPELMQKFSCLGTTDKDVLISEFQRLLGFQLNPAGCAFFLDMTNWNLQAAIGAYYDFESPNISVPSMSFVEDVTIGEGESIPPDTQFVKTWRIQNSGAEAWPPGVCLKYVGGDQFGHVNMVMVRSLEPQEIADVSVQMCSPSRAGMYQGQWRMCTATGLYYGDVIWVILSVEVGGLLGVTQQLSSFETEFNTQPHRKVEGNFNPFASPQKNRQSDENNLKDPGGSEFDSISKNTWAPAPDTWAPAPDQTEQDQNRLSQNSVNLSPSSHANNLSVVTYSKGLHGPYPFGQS
inactive: vemurafenib -0.012 | [1] 0.048 | barasertib 0.06 | [2] -0.001 | volasertib -0.058 | [3] -0.059 | [4] -0.109 | [5] 0.067 | saracatinib 0.024 | sotrastaurin -0.003 | alvocidib 0.031 | Tubastatin A -0.059 | [6] 0.047 | defactinib -0.01 | [7] -0.004 | encorafenib 0.052 | [8] -0.03 | alisertib 0.123 | [9] 0.056 | gefitinib 0.115

IFITM3 (UniProt Q01628)
UniProt Q01628, sequence (Q01628 whole entry, looked up): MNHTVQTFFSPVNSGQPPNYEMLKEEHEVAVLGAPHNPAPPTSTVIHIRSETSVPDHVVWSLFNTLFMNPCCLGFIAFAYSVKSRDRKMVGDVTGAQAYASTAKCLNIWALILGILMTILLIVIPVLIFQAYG
inactive: vemurafenib -0.046 | [1] 0.079 | barasertib 0.342 | [2] -0.06 | volasertib -0.025 | [3] 0.026 | [4] -0.11 | [5] 0.112 | saracatinib -0.041 | sotrastaurin 0.052 | alvocidib -0.001 | Tubastatin A -0.329 | [6] 0.01 | defactinib 0.118 | [7] 0.042 | encorafenib 0.043 | [8] -0.142 | alisertib 0.109 | [9] -0.137 | gefitinib 0.291

HK2 (UniProt P52789)
inactive: vemurafenib 0.046 | [1] 0.006 | barasertib 0.009 | [2] -0.044 | volasertib -0.049 | [3] 0.023 | [4] -0.015 | [5] -0.075 | saracatinib -0.009 | sotrastaurin 0.001 | alvocidib 0.006 | Tubastatin A -0.17 | [6] 0.024 | defactinib 0.017 | [7] -0.006 | encorafenib 0 | [8] 0.165 | alisertib 0.023 | [9] -0.031 | gefitinib -0.016

HAUS3 (UniProt Q68CZ6)
UniProt Q68CZ6, sequence (Q68CZ6 whole entry, looked up): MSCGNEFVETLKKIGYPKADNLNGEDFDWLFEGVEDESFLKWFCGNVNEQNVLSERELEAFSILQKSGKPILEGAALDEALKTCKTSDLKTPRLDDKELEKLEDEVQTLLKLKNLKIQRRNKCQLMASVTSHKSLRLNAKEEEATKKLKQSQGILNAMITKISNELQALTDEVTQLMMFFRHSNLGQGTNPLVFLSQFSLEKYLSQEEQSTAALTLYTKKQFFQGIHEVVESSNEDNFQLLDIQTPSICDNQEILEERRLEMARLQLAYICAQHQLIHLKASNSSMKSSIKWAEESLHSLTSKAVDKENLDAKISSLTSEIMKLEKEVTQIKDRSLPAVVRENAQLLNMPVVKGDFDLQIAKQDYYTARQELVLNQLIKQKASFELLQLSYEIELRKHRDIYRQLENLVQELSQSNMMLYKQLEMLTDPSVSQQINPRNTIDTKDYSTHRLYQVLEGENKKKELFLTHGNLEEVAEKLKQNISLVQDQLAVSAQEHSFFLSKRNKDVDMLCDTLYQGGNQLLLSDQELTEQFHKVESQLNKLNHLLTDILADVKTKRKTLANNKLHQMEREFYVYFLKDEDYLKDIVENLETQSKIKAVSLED
inactive: vemurafenib 0.012 | [1] 0.024 | barasertib 0.006 | [2] -0.029 | volasertib -0.048 | [3] 0.002 | [4] -0.035 | [5] -0.065 | saracatinib -0.016 | sotrastaurin 0.01 | alvocidib -0.022 | Tubastatin A -0.159 | [6] 0.043 | defactinib -0.023 | [7] -0.021 | encorafenib 0.026 | [8] 0.065 | alisertib 0.014 | [9] 0.003 | gefitinib -0.011

HNRNPM (UniProt P52272)
inactive: vemurafenib -0.017 | [1] -0.013 | barasertib 0.079 | [2] 0.027 | volasertib -0.107 | [3] 0.046 | [4] -0.017 | [5] -0.01 | saracatinib 0.055 | sotrastaurin 0.024 | alvocidib -0.01 | Tubastatin A -0.096 | [6] 0.022 | defactinib 0.045 | [7] -0.067 | encorafenib 0.166 | [8] -0.035 | alisertib 0.069 | [9] 0.037 | gefitinib 0.012

GSE1 (UniProt Q14687)
inactive: vemurafenib -0.018 | [1] 0.035 | barasertib 0.011 | [2] -0.015 | volasertib -0.026 | [3] 0.007 | [4] -0.074 | [5] -0.009 | saracatinib 0.031 | sotrastaurin 0.049 | alvocidib -0.032 | Tubastatin A -0.155 | [6] 0.014 | defactinib -0.006 | [7] -0.001 | encorafenib 0.017 | [8] 0.05 | alisertib -0.017 | [9] 0.027 | gefitinib 0.013

GSK3B isoform 2 (UniProt P49841)
UniProt P49841, sequence (P49841 whole entry, looked up): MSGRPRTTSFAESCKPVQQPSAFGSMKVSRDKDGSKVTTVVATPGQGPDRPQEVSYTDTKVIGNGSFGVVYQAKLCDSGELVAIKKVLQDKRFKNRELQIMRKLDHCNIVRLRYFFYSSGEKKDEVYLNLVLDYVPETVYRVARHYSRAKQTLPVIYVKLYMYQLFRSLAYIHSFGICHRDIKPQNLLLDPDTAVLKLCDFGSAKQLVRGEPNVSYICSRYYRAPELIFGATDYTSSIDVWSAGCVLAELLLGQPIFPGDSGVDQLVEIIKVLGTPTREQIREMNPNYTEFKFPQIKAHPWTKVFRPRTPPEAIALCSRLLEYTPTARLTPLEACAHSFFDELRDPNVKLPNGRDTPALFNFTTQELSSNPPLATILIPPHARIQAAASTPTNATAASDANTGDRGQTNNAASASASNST
inactive: vemurafenib -0.009 | [1] 0.038 | barasertib 0.026 | [2] -0.015 | volasertib -0.093 | [3] -0.011 | [4] -0.013 | [5] 0.096 | saracatinib -0.049 | sotrastaurin 0.601 | alvocidib 0.518 | Tubastatin A -0.077 | [6] 0.015 | defactinib 0.562 | [7] 0.114 | encorafenib 0.425 | [8] -0.114 | [9] 0 | gefitinib 0.029

HAUS4 (UniProt Q9H6D7)
UniProt Q9H6D7, sequence (Q9H6D7 whole entry, looked up): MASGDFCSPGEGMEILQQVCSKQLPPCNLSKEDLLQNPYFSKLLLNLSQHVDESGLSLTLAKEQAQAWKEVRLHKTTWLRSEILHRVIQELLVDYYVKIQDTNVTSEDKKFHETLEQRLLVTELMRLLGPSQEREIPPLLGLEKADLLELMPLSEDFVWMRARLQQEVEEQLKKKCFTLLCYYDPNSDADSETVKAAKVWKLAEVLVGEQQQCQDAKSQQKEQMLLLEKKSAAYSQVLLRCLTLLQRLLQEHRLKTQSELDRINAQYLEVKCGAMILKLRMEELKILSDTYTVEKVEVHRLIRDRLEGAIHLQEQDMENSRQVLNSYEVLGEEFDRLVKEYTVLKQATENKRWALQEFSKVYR
inactive: vemurafenib 0.007 | [1] 0.044 | barasertib 0.107 | [2] -0.047 | volasertib -0.039 | [3] 0.015 | [4] -0.045 | [5] -0.04 | saracatinib 0.022 | sotrastaurin 0.02 | alvocidib 0.007 | Tubastatin A -0.116 | [6] 0.007 | defactinib 0.014 | [7] -0.005 | encorafenib 0.002 | [8] 0.012 | alisertib 0.008 | [9] -0.017 | gefitinib -0.022

HLCS (UniProt P50747)
inactive: vemurafenib -0.002 | [1] 0.034 | barasertib -0.001 | [2] -0.034 | volasertib -0.054 | [3] 0.003 | [5] -0.041 | saracatinib -0.026 | sotrastaurin 0.027 | alvocidib -0.015 | Tubastatin A 0.036 | [6] 0.018 | defactinib 0.017 | [7] 0.025 | encorafenib 0.003 | [8] 0.053 | alisertib -0.01 | [9] 0.038 | gefitinib 0.013
active: [4] 0.293

HSPA14 (UniProt Q0VDF9)
UniProt Q0VDF9, sequence (Q0VDF9 whole entry, looked up): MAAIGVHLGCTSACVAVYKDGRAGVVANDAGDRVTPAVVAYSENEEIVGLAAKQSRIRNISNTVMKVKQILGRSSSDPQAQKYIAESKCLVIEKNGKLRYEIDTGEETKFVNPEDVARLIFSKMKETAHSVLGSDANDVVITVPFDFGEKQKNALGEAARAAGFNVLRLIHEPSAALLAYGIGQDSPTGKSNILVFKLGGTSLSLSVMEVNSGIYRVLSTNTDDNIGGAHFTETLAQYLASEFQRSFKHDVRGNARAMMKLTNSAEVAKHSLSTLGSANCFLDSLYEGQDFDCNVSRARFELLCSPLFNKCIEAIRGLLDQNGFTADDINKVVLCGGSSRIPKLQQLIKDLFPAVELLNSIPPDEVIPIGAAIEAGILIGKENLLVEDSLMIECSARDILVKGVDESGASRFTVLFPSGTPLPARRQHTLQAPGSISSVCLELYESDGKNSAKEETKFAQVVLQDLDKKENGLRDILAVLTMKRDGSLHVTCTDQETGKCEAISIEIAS
inactive: vemurafenib 0.023 | [1] 0.011 | barasertib 0.001 | [2] -0.026 | volasertib -0.043 | [3] 0.013 | [4] 0.04 | [5] -0.021 | saracatinib 0.002 | sotrastaurin 0.039 | alvocidib 0.001 | Tubastatin A -0.081 | [6] 0.01 | defactinib 0.012 | [7] -0.011 | encorafenib -0.004 | [8] 0.153 | alisertib 0.028 | [9] 0 | gefitinib 0.02

INTS3 (UniProt Q68E01)
UniProt Q68E01, sequence (Q68E01 whole entry, looked up): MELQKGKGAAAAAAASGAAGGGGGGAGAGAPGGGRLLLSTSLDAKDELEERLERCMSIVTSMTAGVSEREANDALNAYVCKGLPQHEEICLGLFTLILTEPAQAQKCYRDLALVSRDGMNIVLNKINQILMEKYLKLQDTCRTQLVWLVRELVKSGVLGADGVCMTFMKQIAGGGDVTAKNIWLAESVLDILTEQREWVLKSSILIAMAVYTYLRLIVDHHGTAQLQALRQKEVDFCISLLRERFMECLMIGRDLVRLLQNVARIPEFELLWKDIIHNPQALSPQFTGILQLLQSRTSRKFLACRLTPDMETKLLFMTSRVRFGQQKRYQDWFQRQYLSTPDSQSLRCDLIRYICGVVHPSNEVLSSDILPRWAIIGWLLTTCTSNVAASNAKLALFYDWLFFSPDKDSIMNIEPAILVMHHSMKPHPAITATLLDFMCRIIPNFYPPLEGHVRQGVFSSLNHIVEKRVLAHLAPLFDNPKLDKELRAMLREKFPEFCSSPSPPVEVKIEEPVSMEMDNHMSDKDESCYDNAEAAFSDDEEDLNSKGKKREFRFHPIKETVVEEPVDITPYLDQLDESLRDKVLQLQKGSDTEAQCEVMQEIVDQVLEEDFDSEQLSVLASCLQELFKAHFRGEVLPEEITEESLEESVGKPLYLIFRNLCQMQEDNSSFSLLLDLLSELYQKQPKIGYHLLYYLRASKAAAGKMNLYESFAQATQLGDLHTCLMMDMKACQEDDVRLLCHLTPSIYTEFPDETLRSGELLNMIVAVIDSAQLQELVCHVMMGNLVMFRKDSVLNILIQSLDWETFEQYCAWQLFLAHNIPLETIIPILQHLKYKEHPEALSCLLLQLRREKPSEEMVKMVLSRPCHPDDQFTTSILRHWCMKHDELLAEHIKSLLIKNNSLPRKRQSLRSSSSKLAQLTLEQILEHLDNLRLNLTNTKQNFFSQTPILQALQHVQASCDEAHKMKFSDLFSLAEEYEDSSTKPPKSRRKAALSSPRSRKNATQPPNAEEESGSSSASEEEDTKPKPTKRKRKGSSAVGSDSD
inactive: vemurafenib 0.038 | [1] 0.02 | barasertib 0.05 | [2] -0.029 | volasertib -0.017 | [3] -0.083 | [4] 0.072 | [5] -0.018 | saracatinib 0.049 | sotrastaurin 0.015 | alvocidib -0.003 | Tubastatin A 0.012 | [6] 0.003 | defactinib 0.012 | [7] -0.002 | encorafenib -0.027 | [8] 0.072 | alisertib -0.031 | [9] 0.005 | gefitinib 0.047

HNRNPD isoform 2 (UniProt Q14103)
active: [4] 0.857
inactive: vemurafenib 0.011 | [1] 0.002 | barasertib -0.052 | [2] 0.022 | volasertib 0.029 | [3] -0.036 | [5] -0.135 | saracatinib 0 | sotrastaurin -0.08 | alvocidib 0.142 | Tubastatin A 0.108 | [6] 0.001 | defactinib -0.043 | [7] 0.065 | encorafenib -0.032 | [8] -0.008 | alisertib 0.018 | [9] -0.008 | gefitinib 0

HSD17B10 (UniProt Q99714)
UniProt Q99714, sequence (Q99714 whole entry, looked up): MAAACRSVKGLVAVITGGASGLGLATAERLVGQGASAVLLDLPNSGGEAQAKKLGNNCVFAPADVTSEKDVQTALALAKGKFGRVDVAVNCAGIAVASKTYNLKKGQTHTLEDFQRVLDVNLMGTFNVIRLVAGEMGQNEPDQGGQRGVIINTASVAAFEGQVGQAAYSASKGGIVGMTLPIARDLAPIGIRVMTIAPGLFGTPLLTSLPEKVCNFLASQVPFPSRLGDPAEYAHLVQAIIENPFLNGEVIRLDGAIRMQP
inactive: vemurafenib 0.017 | [1] -0.016 | barasertib -0.021 | [2] -0.006 | volasertib -0.015 | [3] -0.022 | [4] -0.081 | [5] 0.024 | saracatinib -0.022 | sotrastaurin -0.014 | alvocidib -0.02 | Tubastatin A -0.077 | [6] 0.004 | defactinib -0.029 | [7] 0.05 | encorafenib -0.035 | [8] 0.141 | alisertib 0.013 | [9] -0.009 | gefitinib -0.021

ICAM2 (UniProt P13598)
UniProt P13598, sequence (P13598 whole entry, looked up): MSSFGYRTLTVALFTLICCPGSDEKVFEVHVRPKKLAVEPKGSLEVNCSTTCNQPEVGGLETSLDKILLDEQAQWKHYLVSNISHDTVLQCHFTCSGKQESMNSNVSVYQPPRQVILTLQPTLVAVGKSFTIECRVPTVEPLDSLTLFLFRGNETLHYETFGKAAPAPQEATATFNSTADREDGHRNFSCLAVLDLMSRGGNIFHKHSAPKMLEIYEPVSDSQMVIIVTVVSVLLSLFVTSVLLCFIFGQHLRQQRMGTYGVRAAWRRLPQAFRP
active: [4] 0.426
inactive: vemurafenib -0.036 | [1] 0.016 | barasertib 0.018 | [2] 0.03 | volasertib 0.015 | [3] -0.017 | [5] -0.031 | saracatinib 0.004 | sotrastaurin -0.035 | alvocidib 0.078 | Tubastatin A 0.017 | [6] 0.032 | defactinib 0.039 | [7] -0.019 | encorafenib -0.026 | [8] -0.065 | alisertib -0.016 | [9] 0.009 | gefitinib -0.02

KHDRBS1 (UniProt Q07666)
UniProt Q07666, sequence (Q07666 whole entry, looked up): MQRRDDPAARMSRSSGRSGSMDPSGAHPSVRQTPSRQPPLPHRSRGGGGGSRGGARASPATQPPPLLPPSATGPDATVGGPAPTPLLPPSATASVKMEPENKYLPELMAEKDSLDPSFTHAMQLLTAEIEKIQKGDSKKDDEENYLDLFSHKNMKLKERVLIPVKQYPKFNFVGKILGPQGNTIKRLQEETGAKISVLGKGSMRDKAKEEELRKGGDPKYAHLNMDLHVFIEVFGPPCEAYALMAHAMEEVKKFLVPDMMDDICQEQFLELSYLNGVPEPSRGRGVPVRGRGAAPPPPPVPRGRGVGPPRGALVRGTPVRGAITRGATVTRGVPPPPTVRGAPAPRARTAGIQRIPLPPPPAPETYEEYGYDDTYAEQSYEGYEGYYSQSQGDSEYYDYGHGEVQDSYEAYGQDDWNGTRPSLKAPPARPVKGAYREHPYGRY
inactive: vemurafenib -0.025 | [1] 0.004 | barasertib 0.034 | [2] -0.024 | volasertib -0.024 | [3] -0.002 | [4] 0.083 | [5] -0.048 | saracatinib -0.004 | sotrastaurin -0.008 | alvocidib 0.039 | Tubastatin A -0.045 | [6] 0.017 | defactinib -0.006 | [7] 0.007 | encorafenib 0.019 | [8] -0.139 | alisertib -0.025 | [9] 0.011 | gefitinib -0.01

GTF2H4 (UniProt Q92759)
UniProt Q92759, sequence (Q92759 whole entry, looked up): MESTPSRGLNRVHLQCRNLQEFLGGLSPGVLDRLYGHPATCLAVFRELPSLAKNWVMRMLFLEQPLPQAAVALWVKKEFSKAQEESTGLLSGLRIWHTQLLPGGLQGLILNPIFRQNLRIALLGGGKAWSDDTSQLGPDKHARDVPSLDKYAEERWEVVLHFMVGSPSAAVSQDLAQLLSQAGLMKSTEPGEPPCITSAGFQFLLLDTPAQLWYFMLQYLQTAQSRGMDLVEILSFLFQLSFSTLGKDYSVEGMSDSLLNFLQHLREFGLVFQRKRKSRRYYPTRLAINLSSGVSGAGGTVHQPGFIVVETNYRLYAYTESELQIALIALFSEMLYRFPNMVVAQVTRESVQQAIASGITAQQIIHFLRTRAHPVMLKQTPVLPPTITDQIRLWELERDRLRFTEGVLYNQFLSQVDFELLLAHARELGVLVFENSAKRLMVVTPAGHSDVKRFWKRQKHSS
inactive: vemurafenib -0.047 | [1] 0.007 | barasertib 0.039 | [2] -0.099 | volasertib -0.046 | [3] 0.028 | [4] 0.063 | [5] -0.075 | saracatinib 0.029 | sotrastaurin 0.034 | alvocidib 0.005 | Tubastatin A -0.069 | [6] 0.018 | defactinib 0.085 | [7] -0.01 | encorafenib 0.025 | [8] -0.015 | alisertib 0.016 | [9] 0.02 | gefitinib -0.022
